According to PubChem BioAssay (NCATS):
Results filed as inconclusive are left out. The source made the active and inactive calls. Calls follow the shape of the dose curve; as a rule, active = well fitted cell-killing curve with a large enough effect; inconclusive = small, poorly fitted or top-dose-only effect, or effect the other way; inactive = no such curve, though single readings can be large or run the other way.
Potency is read from the fitted curve at half-maximal effect.

Assay: qHTS of pediatric cancer cell lines to identify multiple opportunities for drug repurposing: Confirmatory screen for OHS-50 cells (AID 1347128);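 also: compound exposure lasted 48 h at 37 degrees C; nearly all actives have a fitted effect of over 55% in size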
Details: OHS-50 osteosarcoma cells viability; series mostly up to 45.9 µM
Summary of the method: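 Cells (500-1,000/well) rested 5 h, then received compounds for 48 h; metabolically active cells were measured by CellTiter-Glo luminescence. Final concentrations spanned up to 46 µM (MIPE, 11-point) or 0.59 nM-46 µM (NPC, 8-point) in primary screens, 11-point in follow-ups.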
With `CNC(=O)c1cc(Oc2ccc(NC(=O)Nc3ccc(Cl)c(C(F)(F)F)c3)cc2)ccn1` the Potency was 18.5 µM (active).
With `NC(=O)c1cccnc1` the Potency was “inactive”.
For `C[C@@H]1C[C@H]2[C@@H]3CCC4=CC(=O)C=C[C@]4(C)[C@@]3(Cl)[C@@H](O)C[C@]2(C)[C@@]1(OC(=O)c1ccco1)C(=O)CCl`, the Potency was 11.7 µM (active).
With `COC(=O)Nc1nc2ccc(C(=O)c3ccccc3)cc2[nH]1` the Potency was 2.93 µM (active).
With `CC(=O)[C@H]1CC[C@H]2[C@@H]3CCC4=CC(=O)CC[C@]4(C)[C@H]3CC[C@]12C` the Potency was 26.1 µM (active).
With `Nc1nc(N)c2nc(CNc3ccc(C(=O)NC(CCC(=O)O)C(=O)O)cc3)cnc2n1` (stereo not drawn) the Potency was 0.369 µM (active).
In the case of `CCOC(=O)c1ccc(C#Cc2ccc3c(c2)C(C)(C)CCS3)nc1`, the Potency is reported as “inactive”.
In the case of `Nc1nc(N)nc(-c2cc(Cl)ccc2Cl)n1`, the Potency is reported as “inactive”.
